# Test system: Plasmodium falciparum NF54
# Assay: growth inhibition relative to untreated control; higher = more inhibition
# Conditions: 1 µM; MM + chorismate end-products (CM screening medium); 72 h
# In short: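 Two media were used: minimal RPMI, and minimal RPMI carrying the chorismate end-products folate, pABA, pHBA, tyrosine, phenylalanine and tryptophan at 2.2 μM, 7.3 μM, 7.3 μM, 111 μM and 90 μM for the first five. In these media, P. falciparum NF54 ring stages (1% hematocrit, 1% parasitemia, 100 μL/well) were exposed in dark 96-well half-area plates to a single 5 μM or 1 μM test-compound dose for 72 h at 37 °C. Growth inhibition was then assessed with SYBR Green against untreated wells, subtracting background from uninfected erythrocytes.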
row,SMILES,growth inhibition [%]
1,CC1COC(Cn2cncn2)(c2ccc(Oc3ccc(Cl)cc3)cc2Cl)O1 (stereo unspecified),22
2,CO[C@@H]1CN(c2ccc(C#CC3(O)CN4CCC3CC4)c(Cc3ccccc3)n2)C[C@H]1O (stereo partly specified),33.3
3,CO/C=C(/C(=O)OC)c1ccccc1Oc1cc(Oc2ccccc2C#N)ncn1,96
4,CC1(C)OB(O)c2ccc(C3=NOC(c4cc(Cl)c(F)c(Cl)c4)(C(F)(F)F)C3)cc21 (stereo unspecified),53.3
5,Cc1nn(C)c(C)c1NS(=O)(=O)c1c(Cl)cc(-c2ccnc(N3CCNCC3)c2)cc1Cl,55.7
6,CO/N=C(\C(=O)OC)c1ccccc1CO/N=C(\C)c1cccc(C(F)(F)F)c1,98
7,Cc1cccc(C(=O)Nc2ccnc(N(C)C3CCN(CC(C)C)CC3)c2)c1,> 100
8,CC(C)(C)C(O)C(Oc1ccc(-c2ccccc2)cc1)n1cncn1 (stereo unspecified),46.2
9,Cc1nn(Cc2ccccc2)c(Cl)c1C(=O)NC1CCCCCC1,16.8
10,Nc1c2c(nc3sc4c(c13)CCCC4)CCCC2,2.72
11,Cc1cc(C2=NOC(c3cc(Cl)c(F)c(Cl)c3)(C(F)(F)F)C2)ccc1C(=O)NCc1ccc2c(c1)C(C)(C)OB2O (stereo unspecified),19.4
12,O=C1O[C@@H](COc2ccon2)CN1c1cc(F)c(C2=CCN(Cc3ccccc3)CC2)c(F)c1,13.6
13,CCc1nn(C)c(C(=O)NCc2ccc(Oc3ccc(C)cc3)cc2)c1Cl,< 0
14,O=C1O[C@@H](CO)CN1c1cc(F)c(C2=CCN(Cc3ccccc3)CC2)c(F)c1,19.3

# Same assay, conditions: 1 µM; minimal medium (MM); 72 h
row,SMILES,growth inhibition [%]
1,CC1COC(Cn2cncn2)(c2ccc(Oc3ccc(Cl)cc3)cc2Cl)O1 (stereo unspecified),38.1
2,CO[C@@H]1CN(c2ccc(C#CC3(O)CN4CCC3CC4)c(Cc3ccccc3)n2)C[C@H]1O (stereo partly specified),< 0
3,CO/C=C(/C(=O)OC)c1ccccc1Oc1cc(Oc2ccccc2C#N)ncn1,94.7
4,CC1(C)OB(O)c2ccc(C3=NOC(c4cc(Cl)c(F)c(Cl)c4)(C(F)(F)F)C3)cc21 (stereo unspecified),48.1
5,Cc1nn(C)c(C)c1NS(=O)(=O)c1c(Cl)cc(-c2ccnc(N3CCNCC3)c2)cc1Cl,79.5
6,CO/N=C(\C(=O)OC)c1ccccc1CO/N=C(\C)c1cccc(C(F)(F)F)c1,96.6
7,Cc1cccc(C(=O)Nc2ccnc(N(C)C3CCN(CC(C)C)CC3)c2)c1,61.7
8,CC(C)(C)C(O)C(Oc1ccc(-c2ccccc2)cc1)n1cncn1 (stereo unspecified),5.38
9,Cc1nn(Cc2ccccc2)c(Cl)c1C(=O)NC1CCCCCC1,< 0
10,Nc1c2c(nc3sc4c(c13)CCCC4)CCCC2,13.8
11,Cc1cc(C2=NOC(c3cc(Cl)c(F)c(Cl)c3)(C(F)(F)F)C2)ccc1C(=O)NCc1ccc2c(c1)C(C)(C)OB2O (stereo unspecified),< 0
12,O=C1O[C@@H](COc2ccon2)CN1c1cc(F)c(C2=CCN(Cc3ccccc3)CC2)c(F)c1,< 0
13,CCc1nn(C)c(C(=O)NCc2ccc(Oc3ccc(C)cc3)cc2)c1Cl,3.68
14,O=C1O[C@@H](CO)CN1c1cc(F)c(C2=CCN(Cc3ccccc3)CC2)c(F)c1,23.4

# Same assay, conditions: 5 µM; MM + chorismate end-products (CM screening medium); 72 h
row,SMILES,growth inhibition [%]
1,CC1COC(Cn2cncn2)(c2ccc(Oc3ccc(Cl)cc3)cc2Cl)O1 (stereo unspecified),67.8
2,CO[C@@H]1CN(c2ccc(C#CC3(O)CN4CCC3CC4)c(Cc3ccccc3)n2)C[C@H]1O (stereo partly specified),42.8
3,CO/C=C(/C(=O)OC)c1ccccc1Oc1cc(Oc2ccccc2C#N)ncn1,90.4
4,CC1(C)OB(O)c2ccc(C3=NOC(c4cc(Cl)c(F)c(Cl)c4)(C(F)(F)F)C3)cc21 (stereo unspecified),53.9
5,Cc1nn(C)c(C)c1NS(=O)(=O)c1c(Cl)cc(-c2ccnc(N3CCNCC3)c2)cc1Cl,84.1
6,CO/N=C(\C(=O)OC)c1ccccc1CO/N=C(\C)c1cccc(C(F)(F)F)c1,91.5
7,Cc1cccc(C(=O)Nc2ccnc(N(C)C3CCN(CC(C)C)CC3)c2)c1,94.8
8,CC(C)(C)C(O)C(Oc1ccc(-c2ccccc2)cc1)n1cncn1 (stereo unspecified),< 0
9,Cc1nn(Cc2ccccc2)c(Cl)c1C(=O)NC1CCCCCC1,< 0
10,Nc1c2c(nc3sc4c(c13)CCCC4)CCCC2,52.3
11,Cc1cc(C2=NOC(c3cc(Cl)c(F)c(Cl)c3)(C(F)(F)F)C2)ccc1C(=O)NCc1ccc2c(c1)C(C)(C)OB2O (stereo unspecified),40.8
12,O=C1O[C@@H](COc2ccon2)CN1c1cc(F)c(C2=CCN(Cc3ccccc3)CC2)c(F)c1,54.4
13,CCc1nn(C)c(C(=O)NCc2ccc(Oc3ccc(C)cc3)cc2)c1Cl,< 0
14,O=C1O[C@@H](CO)CN1c1cc(F)c(C2=CCN(Cc3ccccc3)CC2)c(F)c1,45

# Same assay, conditions: 5 µM; minimal medium (MM); 72 h
row,SMILES,growth inhibition [%]
1,CC1COC(Cn2cncn2)(c2ccc(Oc3ccc(Cl)cc3)cc2Cl)O1 (stereo unspecified),33.6
2,CO[C@@H]1CN(c2ccc(C#CC3(O)CN4CCC3CC4)c(Cc3ccccc3)n2)C[C@H]1O (stereo partly specified),9.06
3,CO/C=C(/C(=O)OC)c1ccccc1Oc1cc(Oc2ccccc2C#N)ncn1,92.2
4,CC1(C)OB(O)c2ccc(C3=NOC(c4cc(Cl)c(F)c(Cl)c4)(C(F)(F)F)C3)cc21 (stereo unspecified),11.9
5,Cc1nn(C)c(C)c1NS(=O)(=O)c1c(Cl)cc(-c2ccnc(N3CCNCC3)c2)cc1Cl,89.6
6,CO/N=C(\C(=O)OC)c1ccccc1CO/N=C(\C)c1cccc(C(F)(F)F)c1,91.8
7,Cc1cccc(C(=O)Nc2ccnc(N(C)C3CCN(CC(C)C)CC3)c2)c1,92.4
8,CC(C)(C)C(O)C(Oc1ccc(-c2ccccc2)cc1)n1cncn1 (stereo unspecified),< 0
9,Cc1nn(Cc2ccccc2)c(Cl)c1C(=O)NC1CCCCCC1,< 0
10,Nc1c2c(nc3sc4c(c13)CCCC4)CCCC2,13.1
11,Cc1cc(C2=NOC(c3cc(Cl)c(F)c(Cl)c3)(C(F)(F)F)C2)ccc1C(=O)NCc1ccc2c(c1)C(C)(C)OB2O (stereo unspecified),10.9
12,O=C1O[C@@H](COc2ccon2)CN1c1cc(F)c(C2=CCN(Cc3ccccc3)CC2)c(F)c1,28.6
13,CCc1nn(C)c(C(=O)NCc2ccc(Oc3ccc(C)cc3)cc2)c1Cl,< 0
14,O=C1O[C@@H](CO)CN1c1cc(F)c(C2=CCN(Cc3ccccc3)CC2)c(F)c1,49.9
